Results taken from PubChem BioAssay (Tox21).
Results filed as inconclusive are left out. Entries that show only a call come without a potency. Activity calls are given as the source filed them. Calls follow the shape of the dose curve; as a rule, active = well fitted cell-killing curve with a large enough effect in the repeat runs; inconclusive = weak or mixed curves, or effect the other way; inactive = flat fitted curve, though single readings scatter.

assay: qHTS assay to identify small molecule antagonists of the constitutive androstane receptor (CAR) signaling pathway - cell viability counter screen (AID 1224837); conditions: HepG2-CYP2B6-hCAR viability, CellTiter-Fluor, 23 h, co-treated with 50 nM CITCO; series mostly up to 92.4 µM; also: nearly all actives have a fitted effect of over 45% in size
From the text: National Center for Advancing Translational Sciences [NCATS]
NIH Chemical Genomics Center [NCGC]
U.S. Environmental Protection Agency [EPA]
National Institutes of Environmental Health Sciences [NIEHS]
National Toxicology Program [NTP]
U.S. Food and Drug Administration [FDA]
The constitutive androstane receptor (CAR) is a nuclear receptor which regulates multiple drug metabolizing enzymes (DMEs) and transporters. Activating CAR will generally increase the transcription and subsequent translation of CYP2B6 and CYP3A4. These two DMEs represent about 50% of the drug metabolizing potential in the body. When CAR is deactivated, the metabolizing potential in the body will decrease, subsequently increasing the toxicity in the body or lowering the therapeutic potential of a pro-drug. Recently, there have also been studies performed indicating CARs role in energy metabolism and cancer therapy. Therefore, inhibiting CARs activity could have a potential effect on diabetes and cancer. Identifying environmental toxins and compounds which modulate CAR, through the use of the Tox21 10K compound collection, will be an important step in determining the toxicity and potential therapeutic effects these factors will have on the human body. To differentiate true CAR antagonists from cytotoxic substances, the assay is multiplexed with a cell viability assay.
Tox21 Assay Protocol Summary:
A double-stable (hCAR and CYP2B6-2.2kb) transfected cell line, derived from human hepatoma (HepG2) cells, was utilized for the duration of the quantitative high-throughput screens. The HepG2-CYP2B6-hCAR cells were dispensed at 2500 cells/4 uL/well in 1536-well white solid bottom plates using a Multidrop Combi. After the assay plates were incubated at 37 C/5% CO2 for 4 hrs, 23 nL of compounds at 15 concentrations (from 5-48 columns) or positive control (from 1 to 4 columns) were transferred to the assay plates using a Pintool station. One uL of CITCO (final concentration = 50 nM) was added, using a Flying Reagent Dispenser, inside each well. After a 23 hr incubation period at 37 C/5% CO2, 1 uL of CellTiter-Fluor reagent was added into each well of the assay plates using a Flying Reagent Dispenser. The fluorescence intensity in the plates was then measured using a ViewLux plate reader.

Row | Structure (SMILES) | Potency
1 | Nc1cnn(-c2ccccc2)c(=O)c1Cl | inactive
2 | Cc1coc2c1CCC(C)C2 (stereo not given) | inactive
3 | CC1(C(=O)Nc2ccc(O)c(Cl)c2Cl)CCCCC1 | inactive
4 | COCC(=O)N(c1c(C)cccc1C)N1CCOC1=O | inactive
5 | COC(=O)c1ccccc1S(=O)(=O)NC(=O)N(C)c1nc(C)nc(OC)n1 | inactive
6 | Nc1cc2c3c(c1)C(c1ccccc1)=N[C@@H](NC(=O)c1cccnc1)C(=O)N3CC2 | inactive
7 | CCNc1nc(NC(C)C)nc(OC)n1 | inactive
8 | CCCSP(=S)(OCC)Oc1ccc(Cl)cc1Cl (stereo not given) | inactive
9 | CC(C)[N+](=O)[O-] | inactive
10 | CNC(=O)Oc1ccccc1C1OCCO1 | inactive
11 | Cc1cccc(C#N)c1 | inactive
12 | CCOC(=O)CP(=O)(OCC)OCC | inactive
13 | CCCCOC(=O)[C@@H](C)Oc1ccc(Oc2ccc(C#N)cc2F)cc1 | inactive
14 | c1cc[c]([Hg][c]2ccccc2)cc1 | inactive
15 | COc1ccc2c(c1OC)CN1CCc3cc4c(cc3C1C2)OCO4 (stereo not given) | inactive
16 | COc1ccc(C(=O)N2CCCC2=O)cc1 | inactive
17 | ClCCOCOCCCl | inactive
18 | CCOC(=O)N(C)C(=O)CSP(=S)(OCC)OCC | inactive
19 | CCOC(=O)C1(c2ccccc2)CCN(CCc2ccc(N)cc2)CC1 | inactive
20 | [Cl][Sn]([Cl])([Cl])[Cl] | inactive

Row | Structure (SMILES) | Potency
21 | O=C(O)c1ccc2[nH]cc(CCCCN3CC=C(c4ccccc4)CC3)c2c1 | inactive
22 | ClCC(Cl)Cl | inactive
23 | N#CCCC#N | inactive
24 | c1ccc(N2CCNCC2)cc1 | inactive
25 | c1coc(-c2nc3ccccc3[nH]2)c1 | inactive
26 | Fc1ccc(C2(Cn3cncn3)OC2c2ccccc2Cl)cc1 (stereo not given) | inactive
27 | CC(C)CC(N(C)C)C1(c2ccc(Cl)cc2)CCC1 (stereo not given) | inactive
28 | CCOP(=O)(OCC)OP(=O)(OCC)OCC | inactive
29 | COC(=O)c1c(C(F)F)nc(C(F)(F)F)c(C2=NCCS2)c1CC(C)C | inactive
30 | Cc1cc(C)c(C(=O)P(=O)(C(=O)c2c(C)cc(C)cc2C)c2ccccc2)c(C)c1 | inactive
31 | CCOC(=O)C(c1c(O)c2ccccc2oc1=O)c1c(O)c2ccccc2oc1=O | inactive
32 | CCOP(=S)(OCC)Oc1nc(Cl)n(C(C)C)n1 | inactive
33 | OCCBr | inactive
34 | Cc1nnc2n1-c1sc(CCC(=O)N3CCOCC3)cc1C(c1ccccc1Cl)=NC2 | inactive
35 | O=[N+]([O-])c1cccc(O)c1 | inactive
36 | ClCC(Cl)(Cl)Cl | inactive
37 | ClC(Br)Br | inactive
38 | CNC(=O)N(C)c1nc2ccccc2s1 | inactive
39 | C[C@]1(O)CC[C@H]2[C@@H]3CCC4=CC(=O)CC[C@]4(C)[C@@]3(F)[C@@H](O)C[C@@]21C | inactive
40 | COC(=O)C(C)Oc1ccc(Oc2ccc(Cl)cc2Cl)cc1 (stereo not given) | inactive
